Assay results reported in the supplement of paper PMC11732987, “Enantioselective OTUD7B fragment discovery through chemoproteomics screening and high-throughput optimisation” (Communications Chemistry, 2025).
Unmarked numbers belong to inactive results.

Tests used:
Test in all cases: log2 ratio of Biotin-Ahx-Ub-VS probe labelling (fragment/DMSO); higher = less target engagement (more negative = stronger competition), active = hit call of the paper (q ≤ 0.05, log2 ratio ≤ -1)
Details in all cases: compound concentration: 200 uM; treatment time: 3 h
USP42 = biological target: T1, USP42 (UniProt Q9H9J4)
T1 sequence (whole entry): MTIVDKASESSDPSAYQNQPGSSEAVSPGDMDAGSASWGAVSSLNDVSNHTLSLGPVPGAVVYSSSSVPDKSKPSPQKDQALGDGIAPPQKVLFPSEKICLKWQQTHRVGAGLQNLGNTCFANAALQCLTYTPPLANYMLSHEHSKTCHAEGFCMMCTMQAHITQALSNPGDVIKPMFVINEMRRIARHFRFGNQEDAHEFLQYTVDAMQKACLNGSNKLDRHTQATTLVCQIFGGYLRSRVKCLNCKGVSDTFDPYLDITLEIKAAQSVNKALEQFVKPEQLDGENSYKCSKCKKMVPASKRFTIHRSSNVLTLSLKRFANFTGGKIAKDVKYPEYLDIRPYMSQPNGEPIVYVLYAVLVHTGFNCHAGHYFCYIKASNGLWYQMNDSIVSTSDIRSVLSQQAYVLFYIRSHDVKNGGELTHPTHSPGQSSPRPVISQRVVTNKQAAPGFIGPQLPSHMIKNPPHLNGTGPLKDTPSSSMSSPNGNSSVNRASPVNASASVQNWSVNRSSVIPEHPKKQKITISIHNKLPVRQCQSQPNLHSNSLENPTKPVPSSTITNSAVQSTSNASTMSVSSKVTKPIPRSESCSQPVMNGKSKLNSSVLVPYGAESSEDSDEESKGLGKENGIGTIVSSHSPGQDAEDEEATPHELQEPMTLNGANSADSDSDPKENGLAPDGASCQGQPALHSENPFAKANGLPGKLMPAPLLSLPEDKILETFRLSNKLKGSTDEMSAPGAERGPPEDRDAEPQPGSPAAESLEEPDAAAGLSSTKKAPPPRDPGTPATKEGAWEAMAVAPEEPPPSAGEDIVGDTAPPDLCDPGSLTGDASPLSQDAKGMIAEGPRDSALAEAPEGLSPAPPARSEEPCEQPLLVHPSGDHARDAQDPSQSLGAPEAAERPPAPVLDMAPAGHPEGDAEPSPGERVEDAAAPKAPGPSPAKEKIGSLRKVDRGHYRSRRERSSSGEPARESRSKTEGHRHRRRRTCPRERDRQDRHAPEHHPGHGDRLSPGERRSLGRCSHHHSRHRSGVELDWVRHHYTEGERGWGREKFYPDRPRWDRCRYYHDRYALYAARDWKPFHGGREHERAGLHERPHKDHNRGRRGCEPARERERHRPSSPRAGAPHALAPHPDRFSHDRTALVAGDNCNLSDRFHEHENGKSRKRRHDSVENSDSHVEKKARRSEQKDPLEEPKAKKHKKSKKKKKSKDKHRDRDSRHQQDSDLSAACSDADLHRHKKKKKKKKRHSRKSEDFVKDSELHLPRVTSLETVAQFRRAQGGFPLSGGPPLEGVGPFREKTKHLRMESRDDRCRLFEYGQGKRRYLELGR
Procedure, shortened: (§1)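 Each value is an average log2 ratio of fragment to vehicle, tested by unpaired t-test. The underlying Spectronaut label-free quantities were global-median-normalised, and only proteins with ≥2 unique peptides were included. Triplicate HEK293T lysate samples (495 µg) were exposed to fragment at 200 µM or vehicle for 3 h, then to Biotin-Ahx-Ub-VS at 0.5 µM final for 1 h, before NeutrAvidin enrichment of labelled DUBs, LysC and trypsin digestion, and diaPASEF LC-MS/MS.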

USP46 = USP46 (UniProt P62068)
USP46, sequence (P62068 whole entry): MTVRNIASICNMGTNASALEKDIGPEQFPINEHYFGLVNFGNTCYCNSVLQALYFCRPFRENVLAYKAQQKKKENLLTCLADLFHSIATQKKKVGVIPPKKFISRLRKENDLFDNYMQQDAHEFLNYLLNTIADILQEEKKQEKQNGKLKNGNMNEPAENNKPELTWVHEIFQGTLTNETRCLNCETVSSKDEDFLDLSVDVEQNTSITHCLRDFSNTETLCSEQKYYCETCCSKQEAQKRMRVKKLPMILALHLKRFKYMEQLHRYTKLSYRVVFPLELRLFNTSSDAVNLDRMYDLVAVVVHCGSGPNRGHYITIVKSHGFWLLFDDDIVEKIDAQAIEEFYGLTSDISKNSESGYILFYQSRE
Procedure, shortened: as §1

USP47 = biological target: T2, USP47 (UniProt Q96K76)
T2 sequence (whole entry): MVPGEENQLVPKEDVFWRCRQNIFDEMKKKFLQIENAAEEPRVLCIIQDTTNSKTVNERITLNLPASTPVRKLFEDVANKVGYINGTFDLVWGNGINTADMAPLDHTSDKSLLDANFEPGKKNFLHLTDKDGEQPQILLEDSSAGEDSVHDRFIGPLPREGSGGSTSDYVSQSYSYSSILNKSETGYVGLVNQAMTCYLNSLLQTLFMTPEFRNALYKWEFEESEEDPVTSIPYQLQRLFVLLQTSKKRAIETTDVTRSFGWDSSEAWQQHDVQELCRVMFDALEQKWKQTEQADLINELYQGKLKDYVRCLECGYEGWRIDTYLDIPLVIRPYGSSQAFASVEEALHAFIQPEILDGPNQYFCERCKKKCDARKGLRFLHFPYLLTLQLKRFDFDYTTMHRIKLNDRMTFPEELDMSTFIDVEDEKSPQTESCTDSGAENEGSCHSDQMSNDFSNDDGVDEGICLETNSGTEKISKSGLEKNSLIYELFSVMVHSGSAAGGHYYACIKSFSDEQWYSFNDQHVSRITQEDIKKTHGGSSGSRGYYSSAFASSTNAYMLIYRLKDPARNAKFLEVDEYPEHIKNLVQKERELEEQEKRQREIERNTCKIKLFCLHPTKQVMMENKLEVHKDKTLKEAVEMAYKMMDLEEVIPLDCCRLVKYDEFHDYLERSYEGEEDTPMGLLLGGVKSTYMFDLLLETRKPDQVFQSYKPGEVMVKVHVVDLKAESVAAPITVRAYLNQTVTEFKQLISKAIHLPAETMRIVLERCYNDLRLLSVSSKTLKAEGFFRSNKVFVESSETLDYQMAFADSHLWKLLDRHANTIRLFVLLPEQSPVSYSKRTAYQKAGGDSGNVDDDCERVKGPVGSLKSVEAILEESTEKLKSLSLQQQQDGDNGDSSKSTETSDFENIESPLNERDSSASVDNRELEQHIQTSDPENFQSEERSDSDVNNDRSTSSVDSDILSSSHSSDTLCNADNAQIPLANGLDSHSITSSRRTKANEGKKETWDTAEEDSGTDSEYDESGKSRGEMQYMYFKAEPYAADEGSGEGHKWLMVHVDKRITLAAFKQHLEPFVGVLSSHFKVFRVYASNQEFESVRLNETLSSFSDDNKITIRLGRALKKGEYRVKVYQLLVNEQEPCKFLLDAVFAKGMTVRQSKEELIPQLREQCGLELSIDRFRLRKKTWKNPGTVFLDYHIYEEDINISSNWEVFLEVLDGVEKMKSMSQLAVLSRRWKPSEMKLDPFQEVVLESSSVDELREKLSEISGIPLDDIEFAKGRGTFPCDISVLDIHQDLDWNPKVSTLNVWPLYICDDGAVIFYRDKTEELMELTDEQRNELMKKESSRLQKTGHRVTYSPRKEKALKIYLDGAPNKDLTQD
Procedure, shortened: as §1

USP48 = biological target: T3, USP48 (UniProt Q86UV5)
T3 sequence (whole entry): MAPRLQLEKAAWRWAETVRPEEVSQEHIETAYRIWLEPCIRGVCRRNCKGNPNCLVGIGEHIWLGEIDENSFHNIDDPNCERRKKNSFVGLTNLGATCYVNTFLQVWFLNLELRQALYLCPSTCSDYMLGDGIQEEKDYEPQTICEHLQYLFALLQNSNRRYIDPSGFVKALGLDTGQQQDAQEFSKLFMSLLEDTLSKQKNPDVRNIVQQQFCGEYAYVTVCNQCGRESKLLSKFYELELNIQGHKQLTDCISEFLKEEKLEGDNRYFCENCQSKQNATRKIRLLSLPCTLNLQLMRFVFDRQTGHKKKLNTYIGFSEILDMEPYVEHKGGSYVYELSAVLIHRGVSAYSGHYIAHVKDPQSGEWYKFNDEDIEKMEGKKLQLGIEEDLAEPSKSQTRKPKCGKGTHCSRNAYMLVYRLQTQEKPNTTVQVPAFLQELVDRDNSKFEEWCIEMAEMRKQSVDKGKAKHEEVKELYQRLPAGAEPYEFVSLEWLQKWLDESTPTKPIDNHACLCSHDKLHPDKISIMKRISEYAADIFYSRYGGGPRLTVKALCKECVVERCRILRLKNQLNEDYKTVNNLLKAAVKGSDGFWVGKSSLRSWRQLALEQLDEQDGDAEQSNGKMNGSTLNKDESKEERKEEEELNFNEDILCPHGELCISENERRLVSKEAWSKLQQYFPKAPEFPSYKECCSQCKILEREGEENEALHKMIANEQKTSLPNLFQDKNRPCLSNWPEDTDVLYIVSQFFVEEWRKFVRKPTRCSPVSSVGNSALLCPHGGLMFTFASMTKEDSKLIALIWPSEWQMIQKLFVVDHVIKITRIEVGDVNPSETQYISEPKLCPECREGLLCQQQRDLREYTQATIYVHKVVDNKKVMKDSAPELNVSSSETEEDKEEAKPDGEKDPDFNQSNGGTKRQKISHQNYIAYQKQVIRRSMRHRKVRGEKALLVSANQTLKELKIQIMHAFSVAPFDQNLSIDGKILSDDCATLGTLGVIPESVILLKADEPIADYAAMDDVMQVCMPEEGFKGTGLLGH
Procedure, shortened: as §1

USP5 = biological target: T4, USP5 (UniProt P45974)
T4 sequence (whole entry): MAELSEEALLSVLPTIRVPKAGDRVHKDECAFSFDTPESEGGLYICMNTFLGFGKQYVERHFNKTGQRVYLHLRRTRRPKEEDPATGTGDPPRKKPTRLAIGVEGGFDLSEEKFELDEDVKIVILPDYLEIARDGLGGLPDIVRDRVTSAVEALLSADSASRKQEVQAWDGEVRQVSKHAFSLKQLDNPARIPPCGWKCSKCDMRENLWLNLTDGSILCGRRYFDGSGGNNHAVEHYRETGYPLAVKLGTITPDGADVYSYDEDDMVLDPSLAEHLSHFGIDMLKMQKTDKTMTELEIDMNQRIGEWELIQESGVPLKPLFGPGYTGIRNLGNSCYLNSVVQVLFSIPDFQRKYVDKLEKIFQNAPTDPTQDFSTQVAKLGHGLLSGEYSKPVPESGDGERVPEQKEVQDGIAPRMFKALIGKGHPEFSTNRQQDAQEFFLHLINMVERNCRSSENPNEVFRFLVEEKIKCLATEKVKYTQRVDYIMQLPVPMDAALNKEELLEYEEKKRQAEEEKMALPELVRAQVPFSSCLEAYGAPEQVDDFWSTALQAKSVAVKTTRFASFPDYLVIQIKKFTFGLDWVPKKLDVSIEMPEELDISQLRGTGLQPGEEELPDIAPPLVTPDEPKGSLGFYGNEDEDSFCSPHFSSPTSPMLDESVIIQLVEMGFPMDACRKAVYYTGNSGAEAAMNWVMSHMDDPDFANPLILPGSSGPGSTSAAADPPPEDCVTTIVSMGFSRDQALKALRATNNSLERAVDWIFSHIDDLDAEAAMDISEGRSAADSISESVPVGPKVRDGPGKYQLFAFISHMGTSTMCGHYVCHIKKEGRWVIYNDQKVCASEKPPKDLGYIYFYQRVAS
Procedure, shortened: as §1

USP54 = USP54 (UniProt Q70EL1)
Procedure, shortened: as §1

USP7 = USP7 (UniProt Q93009)
USP7, sequence (Q93009 whole entry, looked up): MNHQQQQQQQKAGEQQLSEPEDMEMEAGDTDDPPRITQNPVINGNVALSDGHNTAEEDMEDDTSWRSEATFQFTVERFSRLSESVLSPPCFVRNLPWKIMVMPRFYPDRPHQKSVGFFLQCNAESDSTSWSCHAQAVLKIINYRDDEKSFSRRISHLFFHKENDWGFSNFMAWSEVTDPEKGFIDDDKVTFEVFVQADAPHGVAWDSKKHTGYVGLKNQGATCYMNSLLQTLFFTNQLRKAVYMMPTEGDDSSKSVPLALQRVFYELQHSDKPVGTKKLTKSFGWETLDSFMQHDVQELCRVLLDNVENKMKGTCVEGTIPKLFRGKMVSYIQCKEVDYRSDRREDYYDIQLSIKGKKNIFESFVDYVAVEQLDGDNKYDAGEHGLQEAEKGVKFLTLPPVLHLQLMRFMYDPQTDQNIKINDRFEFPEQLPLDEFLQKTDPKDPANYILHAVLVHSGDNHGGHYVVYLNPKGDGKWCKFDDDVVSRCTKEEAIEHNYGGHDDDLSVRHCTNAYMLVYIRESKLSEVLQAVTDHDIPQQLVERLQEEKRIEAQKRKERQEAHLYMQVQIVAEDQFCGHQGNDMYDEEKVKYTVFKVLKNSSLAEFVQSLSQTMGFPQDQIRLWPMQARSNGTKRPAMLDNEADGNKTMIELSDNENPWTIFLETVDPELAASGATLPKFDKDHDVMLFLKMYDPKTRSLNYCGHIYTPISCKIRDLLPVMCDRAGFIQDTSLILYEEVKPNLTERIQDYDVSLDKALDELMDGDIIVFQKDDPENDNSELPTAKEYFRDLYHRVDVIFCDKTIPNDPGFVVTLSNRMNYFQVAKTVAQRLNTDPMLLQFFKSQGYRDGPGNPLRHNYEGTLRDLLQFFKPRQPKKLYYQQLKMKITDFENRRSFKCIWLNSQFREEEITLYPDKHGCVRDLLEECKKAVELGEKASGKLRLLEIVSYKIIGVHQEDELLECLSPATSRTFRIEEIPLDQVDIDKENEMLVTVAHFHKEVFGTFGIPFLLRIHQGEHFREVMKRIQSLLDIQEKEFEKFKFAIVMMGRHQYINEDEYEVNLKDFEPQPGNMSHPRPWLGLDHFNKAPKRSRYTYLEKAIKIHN
Procedure, shortened: as §1

USP8 = biological target: T5, USP8 (UniProt P40818)
T5 sequence (whole entry): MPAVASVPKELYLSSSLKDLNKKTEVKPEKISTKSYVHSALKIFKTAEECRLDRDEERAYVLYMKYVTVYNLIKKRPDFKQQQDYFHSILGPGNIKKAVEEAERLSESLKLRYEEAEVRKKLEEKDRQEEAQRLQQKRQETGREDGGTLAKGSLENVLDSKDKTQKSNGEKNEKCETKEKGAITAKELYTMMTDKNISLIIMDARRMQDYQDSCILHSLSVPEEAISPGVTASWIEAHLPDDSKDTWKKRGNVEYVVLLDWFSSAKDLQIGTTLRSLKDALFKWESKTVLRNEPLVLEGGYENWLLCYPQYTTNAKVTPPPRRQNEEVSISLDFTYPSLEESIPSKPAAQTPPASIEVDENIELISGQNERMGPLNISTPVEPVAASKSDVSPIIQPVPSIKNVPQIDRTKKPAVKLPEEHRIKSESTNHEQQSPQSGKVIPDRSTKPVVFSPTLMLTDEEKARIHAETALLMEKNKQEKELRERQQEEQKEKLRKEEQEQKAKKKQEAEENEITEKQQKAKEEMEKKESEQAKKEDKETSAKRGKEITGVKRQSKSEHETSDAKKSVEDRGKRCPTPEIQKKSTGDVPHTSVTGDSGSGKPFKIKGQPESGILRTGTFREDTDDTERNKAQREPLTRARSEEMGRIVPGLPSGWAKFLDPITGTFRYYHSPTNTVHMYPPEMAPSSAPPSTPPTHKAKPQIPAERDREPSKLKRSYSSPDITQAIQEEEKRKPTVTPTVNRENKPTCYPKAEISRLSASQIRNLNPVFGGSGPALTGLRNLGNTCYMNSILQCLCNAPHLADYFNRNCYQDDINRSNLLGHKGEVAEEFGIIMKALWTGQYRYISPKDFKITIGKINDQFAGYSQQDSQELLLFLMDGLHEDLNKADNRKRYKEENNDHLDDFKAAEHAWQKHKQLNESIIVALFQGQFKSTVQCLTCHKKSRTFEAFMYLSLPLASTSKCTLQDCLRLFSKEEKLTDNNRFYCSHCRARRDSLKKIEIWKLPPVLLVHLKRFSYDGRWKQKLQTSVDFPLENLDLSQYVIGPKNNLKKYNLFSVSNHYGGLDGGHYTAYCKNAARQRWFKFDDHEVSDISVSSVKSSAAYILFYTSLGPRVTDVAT
Procedure, shortened: as §1

USP9X = USP9X (UniProt Q93008)
USP9X, sequence (Q93008 whole entry): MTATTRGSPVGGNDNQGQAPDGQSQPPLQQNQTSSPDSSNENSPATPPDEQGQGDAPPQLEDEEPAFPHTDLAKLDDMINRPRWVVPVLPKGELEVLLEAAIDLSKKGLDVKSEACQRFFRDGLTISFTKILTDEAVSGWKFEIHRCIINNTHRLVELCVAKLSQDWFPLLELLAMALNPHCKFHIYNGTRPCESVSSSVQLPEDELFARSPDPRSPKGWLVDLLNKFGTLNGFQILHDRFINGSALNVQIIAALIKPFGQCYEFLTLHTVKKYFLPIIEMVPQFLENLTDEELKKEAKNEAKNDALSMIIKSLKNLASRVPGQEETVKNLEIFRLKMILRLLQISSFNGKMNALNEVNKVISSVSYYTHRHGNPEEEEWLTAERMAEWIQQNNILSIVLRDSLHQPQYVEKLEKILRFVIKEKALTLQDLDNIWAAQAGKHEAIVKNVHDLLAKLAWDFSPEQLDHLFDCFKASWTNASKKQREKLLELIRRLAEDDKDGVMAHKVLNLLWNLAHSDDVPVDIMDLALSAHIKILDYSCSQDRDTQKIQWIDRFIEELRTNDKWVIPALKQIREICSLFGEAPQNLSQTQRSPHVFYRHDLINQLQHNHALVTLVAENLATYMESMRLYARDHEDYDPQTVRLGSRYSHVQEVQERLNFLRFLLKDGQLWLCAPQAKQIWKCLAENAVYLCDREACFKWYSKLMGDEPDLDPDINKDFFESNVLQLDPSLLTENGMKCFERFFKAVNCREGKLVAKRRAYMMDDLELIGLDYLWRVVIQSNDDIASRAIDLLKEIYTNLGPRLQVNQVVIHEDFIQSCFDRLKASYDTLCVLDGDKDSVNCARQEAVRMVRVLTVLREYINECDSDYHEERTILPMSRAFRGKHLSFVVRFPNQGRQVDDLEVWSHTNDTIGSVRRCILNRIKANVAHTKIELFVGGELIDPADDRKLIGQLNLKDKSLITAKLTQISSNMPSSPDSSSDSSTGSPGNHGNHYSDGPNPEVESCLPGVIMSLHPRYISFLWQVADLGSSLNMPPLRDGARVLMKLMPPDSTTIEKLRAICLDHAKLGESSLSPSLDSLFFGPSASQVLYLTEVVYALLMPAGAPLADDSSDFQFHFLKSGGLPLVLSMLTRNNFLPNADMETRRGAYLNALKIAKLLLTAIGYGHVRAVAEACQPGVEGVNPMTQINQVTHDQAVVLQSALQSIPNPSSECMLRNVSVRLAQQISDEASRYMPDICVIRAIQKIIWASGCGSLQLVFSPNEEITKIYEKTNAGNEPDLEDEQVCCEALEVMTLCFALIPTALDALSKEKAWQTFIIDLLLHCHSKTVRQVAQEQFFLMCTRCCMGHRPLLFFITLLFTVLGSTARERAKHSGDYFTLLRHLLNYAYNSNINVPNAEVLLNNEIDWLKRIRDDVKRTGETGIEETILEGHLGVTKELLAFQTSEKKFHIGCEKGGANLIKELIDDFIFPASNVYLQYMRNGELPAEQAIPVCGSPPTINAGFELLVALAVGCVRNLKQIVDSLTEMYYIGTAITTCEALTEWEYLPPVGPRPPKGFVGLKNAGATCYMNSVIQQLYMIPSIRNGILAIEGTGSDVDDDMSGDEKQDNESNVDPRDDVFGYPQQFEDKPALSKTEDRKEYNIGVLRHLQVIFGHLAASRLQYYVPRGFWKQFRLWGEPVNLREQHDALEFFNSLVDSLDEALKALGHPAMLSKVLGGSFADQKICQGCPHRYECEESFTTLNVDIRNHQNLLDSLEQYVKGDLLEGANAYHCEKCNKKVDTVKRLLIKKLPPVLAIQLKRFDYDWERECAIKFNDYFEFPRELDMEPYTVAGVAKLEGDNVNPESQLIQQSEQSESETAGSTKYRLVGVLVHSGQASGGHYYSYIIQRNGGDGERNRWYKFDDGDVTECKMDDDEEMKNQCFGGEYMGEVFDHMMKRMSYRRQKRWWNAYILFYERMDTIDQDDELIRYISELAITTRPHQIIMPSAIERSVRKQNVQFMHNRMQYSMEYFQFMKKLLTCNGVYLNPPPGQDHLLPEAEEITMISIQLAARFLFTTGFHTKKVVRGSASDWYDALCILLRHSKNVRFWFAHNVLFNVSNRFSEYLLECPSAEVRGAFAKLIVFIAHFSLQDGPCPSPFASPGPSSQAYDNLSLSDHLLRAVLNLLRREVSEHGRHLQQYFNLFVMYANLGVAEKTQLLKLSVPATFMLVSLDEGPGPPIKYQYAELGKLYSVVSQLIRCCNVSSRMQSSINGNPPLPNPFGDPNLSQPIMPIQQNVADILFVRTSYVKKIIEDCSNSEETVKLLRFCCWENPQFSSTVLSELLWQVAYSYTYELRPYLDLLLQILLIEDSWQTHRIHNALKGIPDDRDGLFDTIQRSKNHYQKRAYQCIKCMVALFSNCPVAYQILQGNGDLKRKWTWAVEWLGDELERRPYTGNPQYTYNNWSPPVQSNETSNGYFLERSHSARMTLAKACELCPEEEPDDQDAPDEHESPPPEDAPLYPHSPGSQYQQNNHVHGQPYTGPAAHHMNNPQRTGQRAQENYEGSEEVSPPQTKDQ
Procedure, shortened: as §1

UniProt O00487 = biological target: UniProt O00487
UniProt O00487, sequence (O00487 whole entry): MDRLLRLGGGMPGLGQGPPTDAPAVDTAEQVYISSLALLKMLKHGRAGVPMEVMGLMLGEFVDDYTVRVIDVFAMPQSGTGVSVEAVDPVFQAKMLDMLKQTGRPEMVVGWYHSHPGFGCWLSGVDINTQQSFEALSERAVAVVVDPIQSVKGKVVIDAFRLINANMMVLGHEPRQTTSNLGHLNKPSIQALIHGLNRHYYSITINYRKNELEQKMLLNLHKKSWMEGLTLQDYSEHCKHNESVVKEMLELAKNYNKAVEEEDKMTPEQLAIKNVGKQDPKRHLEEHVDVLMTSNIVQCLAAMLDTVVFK
Procedure, shortened: as §1

Compound | log2 ratio of Biotin-Ahx-Ub-VS probe labelling (USP42) | log2 ratio of Biotin-Ahx-Ub-VS probe labelling (USP46) | log2 ratio of Biotin-Ahx-Ub-VS probe labelling (USP47) | log2 ratio of Biotin-Ahx-Ub-VS probe labelling (USP48) | log2 ratio of Biotin-Ahx-Ub-VS probe labelling (USP5) | log2 ratio of Biotin-Ahx-Ub-VS probe labelling (USP54) | log2 ratio of Biotin-Ahx-Ub-VS probe labelling (USP7) | log2 ratio of Biotin-Ahx-Ub-VS probe labelling (USP8) | log2 ratio of Biotin-Ahx-Ub-VS probe labelling (USP9X) | log2 ratio of Biotin-Ahx-Ub-VS probe labelling (UniProt O00487)
Cc1noc(N2CCN(C(=O)CCl)CC2)n1.Cl | 0.0551 | -0.0466 | -0.329 | 0.0849 | 0.492 | 0.167 | -0.27 | -0.307 | -0.318 | 0.0199
Cl.Cn1ncc2c1CCCC2NC(=O)CCl (stereo not given) | 0.564 | -0.0969 | -1.12 (active) | -0.07 | -0.277 | 0.656 | -0.377 | 0.0774 | -0.000676 | -0.128
